SMN2 splice enh: increases expression of the SMN2 splice variant; AID 1458; HEK293 SMN2-luciferase splicing reporter, luminescence, 30-36 h; 2.8% of 210,000 active; Potency, µM (doses to about 46.1 µM), without a hit: top-dose activity change, positive = activation, actives largely listed as activators; note: % of control where 0% means no effect; nearly all actives have a fitted effect of over 55% in size
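HEK293 cells carry an SMN2 minigene-luciferase reporter in which exon 7 inclusion puts luciferase in frame. Cells were seeded at 2000 cells/well, attached for 10-12 hours, then exposed to compounds for 30-36 hours at 37C before ONE-Glo luminescence.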
ELG1 genotox: genotoxicity induction in ELG1-luciferase HEK293T cells. HEK293T ELG1-luciferase reporter, luminescence, 16 h. Potency, µM (titrated, usually from 46 µM), without a hit: at the highest dose activity change, positive = activation, usual class: activators. 1.3% of 330,000 active. AID 504466; note: % of control where 0% means no effect; nearly all actives have a fitted effect of over 60% in size
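Luminescence read-out: rising ELG1-luciferase signal, reflecting elevated ELG1 protein under genetic stress, flags genotoxic compounds. Cells were treated for 16 hr at 37 °C before ONE-Glo detection.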
Rab9 prom act: activates the Rab9 promoter; Huh7 Rab9 promoter-luciferase reporter, luminescence, 24 h; Potency, µM (top dose mostly 9.22 µM), inactives show at the top dose activation, negative = inhibition, hits mostly activators; 2.8% of 320,000 active; note: % of control where 0% means no effect; nearly all actives have a fitted effect of over 60% in size
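Using Huh7 cells stably transfected with Rab9 promoter–luciferase, compounds were incubated 24 h at 37 °C, 5% CO2; luciferase luminescence was read 10 min after reagent addition.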
Luc counter: Kinase-Glo luciferase inhibition (counter-screen). Kinase-Glo luciferase, ATP luminescence, 8 min. Potency, µM (series often up to 38.3 µM), for the others: at the top dose activity change, negative = inhibition, hits mostly inhibitors. 0.28% of 200,000 active. AID 1379; note: % is set by controls: 0 for no effect and ±100 for the full control effect; nearly all actives have a fitted effect of over 60% in size
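Inhibition of Kinase-Glo luciferase light generation was assessed at 10 uM ATP in pH 7.2 imidazole buffer, with luminescence measured after eight minutes at ambient temperature.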
FLuc modulator: counter-screen for miR-21 project: firefly luciferase inhibitors or activators. P08659. purified FLuc, Km substrates, luminescence inhibition. Potency, µM (doses to about 57.5 µM), without a hit: top-dose activity change, negative = inhibition, usual class: inhibitors. 6.9% of 360,000 active. AID 588342;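 note: plate controls were vehicle for no effect and reference inhibitor for full effect; nearly all actives have a fitted effect of over 55% in size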
Target sequence (P08659 whole entry, looked up): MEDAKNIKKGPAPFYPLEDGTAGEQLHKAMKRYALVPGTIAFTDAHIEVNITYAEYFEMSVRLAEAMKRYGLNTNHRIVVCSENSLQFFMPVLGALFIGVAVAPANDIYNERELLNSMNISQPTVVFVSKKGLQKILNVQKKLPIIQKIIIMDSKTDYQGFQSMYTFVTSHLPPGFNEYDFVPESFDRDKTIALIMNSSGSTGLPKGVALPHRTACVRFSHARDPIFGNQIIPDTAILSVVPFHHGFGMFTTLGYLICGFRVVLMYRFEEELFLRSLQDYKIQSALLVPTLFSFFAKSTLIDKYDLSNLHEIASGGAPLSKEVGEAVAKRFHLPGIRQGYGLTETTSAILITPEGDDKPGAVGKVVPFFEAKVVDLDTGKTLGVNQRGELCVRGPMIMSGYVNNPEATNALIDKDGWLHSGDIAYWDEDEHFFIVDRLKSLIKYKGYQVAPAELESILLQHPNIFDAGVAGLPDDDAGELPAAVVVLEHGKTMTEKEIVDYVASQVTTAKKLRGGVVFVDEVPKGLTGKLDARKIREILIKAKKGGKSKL
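Purified P. pyralis luciferase, 10 nM final, with Km-level 10 uM D-luciferin and 10 uM ATP in 50 mM Tris acetate pH 7.5, 10 mM Mg acetate, 0.01% Tween-20, 0.05% BSA; 6-point qHTS titration about 60 µM downward; luminescence read.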
NPC1 prom act: activates the NPC1 promoter; Huh7 NPC1 promoter luciferase reporter, 24 h; Potency, µM (top dose mostly 9.22 µM), without a hit: at the highest dose activation, actives largely listed as activators; 2.4% of 320,000 active; AID 485313; note: % of control where 0% means no effect; nearly all actives have a fitted effect of over 60% in size
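NPC1 promoter–luciferase Huh7 cells; 24 h compound; luminescence.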
* hit, by the source's call; ? = inconclusive; · = no result shown; [ ] = dose if it differs, or a comment. Only some compounds are listed: those with a hit (about 7.5% of all), similar ones and a draw of the others. Calls come from the whole dose curve; as a rule, active = well fitted curve in the direction sought with a large enough effect; inconclusive = small, poorly fitted or top-dose-only effect, or another doubt; inactive = no such curve, though single readings can be large; an effect the other way counts as inactive or inconclusive. Potency is the fitted concentration of half-maximal effect.

SMILES	SMN2 splice enh	ELG1 genotox	Rab9 prom act	Luc counter	FLuc modulator	NPC1 prom act
Cc1nc(NC(=O)C2CC2)sc1C(=O)Nc1ccccc1	·	3.4%	3.5%	·	-15.3%	0.8%
Cc1ccc(NC(=O)C2COc3ccccc3O2)nc1 (stereo not given)	-5.8%	10µM*	26.9%	-5.9%	13.5µM*	24.1%
O=C(Nc1cc(Cl)ccc1-n1cncn1)c1cc(F)c(F)c(F)c1F	·	-11.6%	-4.5%	·	-2.1%	11.7%
NC(=O)Cc1nc(-c2ccc(F)cc2)cs1	·	7.4%	12.7%	·	-2.2%	4.0%
CCC(C)NC(=S)Nc1ccccc1 (stereo not given)	·	-4.0%	-6.0%	·	5.8%	1.4%
Cc1cc(NCCCn2ccnc2)n2ncc(-c3ccc(Cl)cc3)c2n1	4.5%	?	0.562µM*	-1.0%	0.953µM*	0.447µM*
C=CC1=C2C=C(C3CC3)N(C3CCCCC3)C=C2C(=O)C(C)(OC(=O)c2ccco2)C1=O (stereo not given)	8.4%[9.22 µM]	·	·	-5.7%[7.66 µM]	·	·
O=C(Nc1ccccn1)c1cccs1	29.8%	·	·	-22.4%	?	·
C/C(=N\NC(=O)c1cc(-c2cccs2)nc2ccccc12)c1ccccn1	-80.6%	-0.2%	-44.9%	0.1%	23.9µM*	-19.5%
CCCCCSc1nnc(-c2ccc(Br)cc2)o1	0.3%	·	·	·	12µM*	·
Cc1ccc(NC(=O)COc2ccc3c(c2)OCO3)c(Cl)c1	·	?	?	·	1.51µM*	2.82µM*
O=C(N/N=C/c1ccccn1)c1cccc([N+](=O)[O-])c1	10.5%	?	3.8%	-0.2%	-17.0%	-5.1%
O=C(Nc1c[nH]c(=O)[nH]c1=O)c1ccc2c(c1)C(=O)N(c1cccc([N+](=O)[O-])c1)C2=O	·	1.2%	-0.2%	·	-0.9%	-0.4%
O=C(Nc1ccnn1C1CCN(CCCc2ccccc2)CC1)c1cccc(F)c1	·	-13.1%	-3.4%	·	0.0%	-3.1%
CCNc1nc2ccccc2[nH]1	-18.5%	0.6%	5.5%	3.1%	-1.4%	-4.4%
O=C(CSc1nnc(-c2ccccc2Cl)o1)Nc1ccccn1	·	?	0.562µM*	2.4%	-16.0%	?
Cc1ccsc1C(=O)NNC(=O)C1C2C=CC(C2)C1C(=O)O (stereo not given)	7.3%	?	7.5%	-5.1%	23.9µM*	2.7%
Cc1cc(C=O)c(C)n1-c1cccc(C(=O)O)c1	·	0.2%	-7.0%	-2.7%	3.7%	-2.2%
Cc1ccc(CNC(=O)Cc2coc3cc(C)cc(C)c23)cc1	-3.1%	·	·	·	-9.9%	·
Cc1cccc(NC(=S)NC(=O)/C=C/c2ccco2)n1	-5.1%	?	3.55µM*	-1.6%	?	?
Cc1ccc2cccc(OCCCOc3ccccc3F)c2n1	·	3.4%	12.6%	·	19µM*	-1.8%
OC1CCCCC1Sc1nc2ccccc2s1 (stereo not given)	-7.6%	?	?	-0.7%	16.9µM*	?
COc1cc2[nH]c(-c3ccc(C)cc3)cc(=O)c2cc1OC	?	11.2%	26.0%	1.2%[39.9 µM]	13.5µM*	12.8%
Cc1[nH]c2ccccc2c1/C=N/Nc1ccccc1[N+](=O)[O-]	1.3%	13.9%	?	-29.3%	16.9µM*	8.0%
COc1c(C)cccc1C(=O)Nc1ccc(N2CCN(S(C)(=O)=O)CC2)cc1	?	?	3.16µM*	2.0%	15.1µM*	3.98µM*
O=C(c1cccc(F)c1)N1CCC2(CCCN(c3ccc(-c4ccccc4)cc3)C2)CC1	?	·	·	-2.2%	·	·
C=CCOc1ccc(/C=C2\SC(N)=NC2=O)cc1OC	·	?	-11.5%	·	10.7µM*	-2.2%
CCN1CCN(C(=O)/C=C/c2ccc(C)cc2)CC1	·	15.3%	16.5%	·	-7.8%	11.4%
Cc1cccc(NC(=O)C2CCN(c3cnccn3)CC2)c1	0.0%	·	·	·	-6.6%	·

Source: PubChem
